The list is not random: actives were taken first. Their share in the collection is about 3.8%.
HSP90 inh – HSP90 inhibitors, primary screen, cell lysate, luminescence. Heat shock protein HSP 90 (rabbit reticulocyte lysate; luciferase refolding). inhibition, % at 5.6 µM. Rabbit reticulocyte lysate, luciferase refolding luminescence, 3 h. 290,000 compounds, 0.91% hits. AID 1789, 2009;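 active means inhibition above the screen-wide mean plus 3 SD, computed separately per campaign, cut at about 16% in these data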;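 further: 0% = DMSO wells and 100% = 60 µM geldanamycin wells; inhibitors lower the luminescence because luciferase stays unfolded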
HSF1 inh – HSF1 inhibitors in luciferase reporter cells, primary screen, cell-based, NIH3T3, luminescence. NIH3T3-HGL HSE-luciferase, MG132-induced, luminescence 8 h; active compounds read low. activity change, negative = inhibition, % at 7.5 µM (by protocol). 300,000 compounds, 0.77% hits;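 active means more than half of replicate wells show activity change below -50%, luminescence cut by over half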;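 further: luciferase reports HSF-1 transcriptional activity via heat shock element; 0% = median of DMSO wells and -100% = zero luminescence signal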
pCIP destab – p/CIP-EGFP fusion destabilizers, primary screen, fluorescence, F442A cells; Q05BA5; 16 h; decrease of EGFP signal, % at 10 µM; 290,000 compounds, 0.01% hits; AID 1984, 2009;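 active means EGFP signal decrease of at least 30% at 10 µM or well 3 SD below plate mean, unless failing retest; inactive means the rest, including hits failing retest or dose response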
HSF-1 act – HSF-1 activators, primary screen, NIH3T3-HGL cells, MG132 stress, luminescence, single point; 300,000 compounds, 1.7% hits; activation, % at 9 µM; NIH3T3-HGL HSF-1 luciferase reporter, 8 h; 100% = twice DMSO control signal; AID 504408, 2011;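 active means mean replicate activation of at least 50% with a set share of replicates each reaching 50%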;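 further: 0% = median of the neutral control wells and 100% = twice that signal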
Hsp70 activator – Hsp70 transcriptional activators, primary screen, cell-based, HeLa, Hsp70 promoter luciferase, luminescence, 10 µM; activation, % at 10 µM; HeLa Hsp70 promoter luciferase reporter; scaled: vehicle 0, proteasome-inhibitor control 100%; 200,000 compounds, 0.04% hits;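 active means activation above the mean across all tested compounds plus 3 SD, cutoff set per campaign, cut at about 5.5% in these data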;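 further: 100% = MG132 at 30 µM as the positive control and 0% = DMSO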
NALP1 inh – NALP1 inflammasome inhibitors in reconstituted yeast, colorimetric, S. cerevisiae, triplicate retest; S. cerevisiae NALP1/ASC/caspase-1 growth, X-gal OD620, 72 h; inhibition, % at 10 µM; AID 2071, 2009; 280,000 compounds, 0.61% hits; in the data active means inhibition mostly above about 24%, no sharp cut-off; inactive means mostly below about 32%
* marks the source's active call; other numbers are inactive results.

S=C(N/N=C/c1ccco1)NC1CC2CCC1C2 (stereo not drawn) was read as HSP90 inh 3, HSF1 inh 30, pCIP destab -2, HSF-1 act 58* and NALP1 inh 5.
`CCC(=O)N1CCN(c2ccc(NC(=O)c3ccc4ccccc4c3)cc2)CC1` gave HSP90 inh -3, HSF1 inh 28, pCIP destab -15, HSF-1 act 66* and NALP1 inh 11.
For COc1ccc2c(c1)cc(C(=O)N[C@@H](CCSC)C(=O)N1CCC[C@H]1C(=O)O)n2C the results were HSP90 inh -3, HSF1 inh -1, pCIP destab -14, HSF-1 act 1 and NALP1 inh 10.
For Cc1ccccc1OCC(=O)Nc1ccc2c(c1)C(=O)N(CCC(=O)O)C2=O the results were HSP90 inh -1, HSF1 inh -51*, pCIP destab -14, HSF-1 act -64 and NALP1 inh -1.
For O=C(O)CCCNC(=O)CCCn1nnc2ccccc2c1=O the results were HSP90 inh -6, HSF1 inh -4, pCIP destab -10, HSF-1 act -23 and NALP1 inh -20.
For OCC[C@@H]1C[C@H](O)[C@@H](O)[C@@]2(Cc3ccccc3O2)O1 the results were HSP90 inh -5, HSF1 inh -32, pCIP destab 0, HSF-1 act -48 and NALP1 inh 17.
Screening Cc1ccccc1C(=O)NCCSc1ccccc1 returned HSP90 inh 3, HSF1 inh 29, pCIP destab -4, HSF-1 act 54*, Hsp70 activator 0 and NALP1 inh -29.
For CC(C)C[C@H](N)C(=O)N1CCC(C(=O)N[C@H](C(=O)NC(C)c2ccccc2)C(C)C)CC1 (stereo partly drawn) the results were HSP90 inh 0, HSF1 inh -4, pCIP destab 6, HSF-1 act -1 and NALP1 inh 19.
O=C(CSc1ncn[nH]1)NCc1ccccc1 was read as HSP90 inh 0, HSF1 inh 0, pCIP destab -18, HSF-1 act -1, Hsp70 activator 0 and NALP1 inh 28*.
For CCC(=O)c1ccc(OCC(O)CN2CCN(c3ccccn3)CC2)cc1 (stereo not drawn) the results were HSP90 inh -1, HSF1 inh 5, pCIP destab -13, HSF-1 act 10 and NALP1 inh 1.
Screening C=CCNC(=S)N/N=C(\C)c1cc(OC)c(OC)c(OC)c1 returned HSP90 inh 3, HSF1 inh 6, pCIP destab -4, HSF-1 act 4, Hsp70 activator 0 and NALP1 inh 19.
Screening CCCn1c(SCC(=O)Nc2nonc2C)nnc1-c1ccoc1C returned HSP90 inh 0, HSF1 inh -13, pCIP destab 2, HSF-1 act -9, Hsp70 activator 0 and NALP1 inh 3.
`COc1ccc(NC(=O)COC(=O)/C=C/C(=O)OCC(=O)Nc2ccc(OC)c(Cl)c2)cc1Cl` gave HSP90 inh 2, HSF1 inh 97, pCIP destab -14, HSF-1 act 138*, Hsp70 activator 0 and NALP1 inh 32.
CCCC[C@@H]1CNC(=O)C(=O)N1CCc1cccc2ccccc12 was read as HSF1 inh -69* and HSF-1 act -75.
COc1ccc(/C=C2\CCC/C(=C\c3ccc(OC)c(OC)c3OC)C2=O)c(OC)c1OC was read as HSP90 inh 1, HSF1 inh 38, pCIP destab -2, HSF-1 act 53* and NALP1 inh 9.
For Cc1ccc(OCCNc2ccc(C(F)(F)F)cc2[N+](=O)[O-])cc1 the results were HSP90 inh -2, HSF1 inh 19, pCIP destab 2, HSF-1 act 32, Hsp70 activator 0 and NALP1 inh 21.
Cc1ccc(Sc2nc(-c3ccccc3)nnc2C(F)(F)F)cc1 was read as HSP90 inh -1, HSF1 inh 88, pCIP destab -2, HSF-1 act 151*, Hsp70 activator 0 and NALP1 inh 38.
O=C(/C=C/Nc1ccccc1)c1ccccc1 was read as HSP90 inh -1, HSF1 inh 45, pCIP destab -3, HSF-1 act 88*, Hsp70 activator 0 and NALP1 inh -13.

Bioassay records (PubChem BioAssay)
